The text below walks through data of PubChem BioAssay (Tox21).

Test [1] in a line: qHTS assay to identify small molecule agonists of the peroxisome proliferator-activated receptor delta (PPARd) signaling pathway - cell viability counter screen (AID 743211; active = well fitted curve in the direction sought with a large enough effect in the repeat runs; an effect the other way counts as inactive or inconclusive; also: nearly all actives have a fitted effect of over 55% in size). In outline:
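PPARd-bla HEK293H cells (3000/well) were pre-incubated 5 h at 37 C, then exposed to compound for 17 h at 37 C. After 2 h with LiveBLAzer substrate, CellTiter-Glo was added to the same wells; luminescence read after 30 min at room temperature.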
Background: qHTS replaces the single test concentration by a dilution series.

For test [2], the target named is Bile acid receptor (Homo sapiens) (UniProt Q96RI1). Kind of test: qHTS assay to identify small molecule antagonists of the farnesoid-X-receptor (FXR) signaling pathway (AID 743217; active = well fitted inhibition curve with a large enough effect in the signal ratio in the repeat runs, not every such curve was filed as active; the % refers to the signal ratio). In outline:
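FRET fluorescence after 2 h room-temperature LiveBLAzer loading gives the readout. Prior step: FXR-bla HEK 293T cells, seeded and incubated 5 h, received test compounds plus 50 uM final CDCA for 16 h at 37 °C.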

The nature of test [3]: qHTS assay to identify small molecule agonists of the farnesoid-X-receptor (FXR) signaling pathway - cell viability counter screen (AID 743218; active = well fitted curve in the direction sought with a large enough effect in the repeat runs; an effect the other way counts as inactive or inconclusive; also: nearly all actives have a fitted effect of over 45% in size). In outline:
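Readout: CellTiter-Glo luminescence, 30 min RT, multiplexed after the FXR-bla FRET reading. HEK 293T FXR-UAS-bla cells received compound 5 h post-plating and were incubated 16 h at 37 C.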

Test [4] has as its target Bile acid receptor (Homo sapiens) (UniProt Q96RI1). Kind of test: qHTS assay to identify small molecule agonists of the farnesoid-X-receptor (FXR) signaling pathway (AID 743220; active = well fitted activation curve with a large enough effect in the signal ratio in the repeat runs, not every such curve was filed as active; the % refers to the signal ratio). In outline:
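FXR-UAS-bla HEK 293T cells carrying a UAS-driven beta-lactamase reporter were plated for 5 h at 37C/5% CO2, then exposed to DMSO-dissolved Tox21 10K compounds for 16 h at 37C. A LiveBLAzer B/G FRET substrate was loaded for 2 h at room temperature before fluorescence reading.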

Test [5] can be described thus: qHTS assay to identify small molecule antagonists of the farnesoid-X-receptor (FXR) signaling pathway - cell viability counter screen (AID 743221; active = well fitted cell-killing curve with a large enough effect in the repeat runs, not every such curve was filed as active; also: nearly all actives have a fitted effect of over 50% in size). In outline:
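GeneBLAzer FXR-UAS-bla HEK 293T cells, compound plus chenodeoxycholic acid (50 uM final), 16 h at 37 C. CellTiter-Glo added to the same wells after the beta-lactamase read; luminescence read after 30 min at room temperature as viability.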

A short description of test [6]: qHTS assay to identify small molecule agonists of the vitamin D receptor (VDR) signaling pathway - cell viability counter screen (AID 743224; active = well fitted curve in the direction sought with a large enough effect in the repeat runs; an effect the other way counts as inactive or inconclusive; also: nearly all actives have a fitted effect of over 50% in size; also: potency is read from the fitted curve at half-maximal effect). In outline:
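In parallel with the bla FRET readout, cytotoxicity toward VDR-bla cells after 16 h compound exposure was assessed by CellTiter-Glo, with luminescence recorded after a 30 min room-temperature incubation.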

Test [7] in a line: qHTS assay to identify small molecule antagonists of the vitamin D receptor (VDR) signaling pathway - cell viability counter screen (AID 743225; active = well fitted curve in the direction sought with a large enough effect in the repeat runs; an effect the other way counts as inactive or inconclusive; also: nearly all actives have a fitted effect of over 50% in size). In outline:
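VDR-UAS-bla HEK 293T cells were plated and incubated 4 h at 37C, then dosed with compound plus 3 nM (final) 1-alpha,25-dihydroxyvitamin D3 for 16 h. After the 2 h beta-lactamase read, viability in the same wells was read as CellTiter-Glo luminescence after 30 min at room temperature.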

A short description of test [8]: qHTS assay to identify small molecule agonists of the NFkB signaling pathway (AID 1159509; active = well fitted curve in the direction sought with a large enough effect in the signal ratio in the repeat runs, not every such curve was filed as active; the % refers to the signal ratio; also: series mostly up to about 61 µM). In outline:
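Pathway activation was measured in ME-180 cells stably expressing beta-lactamase under NF-kB response element control. Substrate cleavage was read as the 460/530 nm emission shift after 5 hr compound incubation.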

Test [9] in a line: qHTS assay to identify small molecule agonists of the NFkB signaling pathway - cell viability counter screen (AID 1159515). Also: series mostly up to about 61 µM; nearly all actives have a fitted effect of over 55% in size. In outline: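 Plate 2,000 NFkB-bla ME-180 cells/well; incubate overnight. Add compounds, 5 hr at 37 C. Add FRET substrate, 1.5 hr RT. Add CellTiter-Glo, 30 min RT; read luminescence.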
Test [10] in a line: qHTS assay to identify small molecule agonists of the endoplasmic reticulum stress response signaling pathway (AID 1159516; active = well fitted activation curve with a large enough effect in the signal ratio in the repeat runs, not every such curve was filed as active; the % refers to the signal ratio). The method in brief:
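Beta-lactamase expression from the ER stress response element in HeLa reporter cells is quantified with the LiveBLAzer B/G FRET substrate, read at 405 nm excitation after 2 hr at room temperature, following 5 hr compound treatment at 37 C.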

Test [11] can be described thus: qHTS assay to identify small molecule agonists of the endoplasmic reticulum stress response signaling pathway - cell viability counter screen (AID 1159517). Also: series mostly up to about 61 µM; nearly all actives have a fitted effect of over 50% in size. In outline:
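Cpd-treated ESRE-bla HeLa (5 hr, 37 C) → LiveBLAzer 2 hr RT → CellTiter-Glo 30 min RT → luminescence.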

A short description of test [12]: qHTS assay to identify small molecule antagonists of the retinoid-related orphan receptor gamma (ROR-gamma) signaling pathway - cell viability counter screen (AID 1159520; active = well fitted curve in the direction sought with a large enough effect in the repeat runs; an effect the other way counts as inactive or inconclusive; also: nearly all actives have a fitted effect of over 50% in size). In outline:
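Tet-on ROR gamma CHO cells (1,000/well) were plated 4 hr, given compounds in DMSO for 2 hr at 37 C, then induced with 1 uM final doxycycline for 16 hr. Viability was read as ATP by CellTiter-Glo luminescence after 30 min.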

A short description of test [13]: qHTS assay to identify small molecule agonists of the AP-1 signaling pathway - cell viability counter screen (AID 1159525). Also: nearly all actives have a fitted effect of over 55% in size. The method in brief: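 Each titration point was normalised to DMSO and tetra n-octyl ammonium bromide controls. The read was Cell Titer Glo luminescence after 30 min at RT, following 5 h compound exposure of ME-180 AP-1-bla cells at 37 °C.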

Test [14] is described as follows: qHTS assay to identify small molecule agonists of the AP-1 signaling pathway (AID 1159526).
Test [15] can be described thus: qHTS assay to identify small molecule antagonists of the peroxisome proliferator-activated receptor delta (PPARd) signaling pathway - cell viability counter screen (AID 743213; active = well fitted curve in the direction sought with a large enough effect in the repeat runs; an effect the other way counts as inactive or inconclusive; also: nearly all actives have a fitted effect of over 50% in size). The method in brief: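 Luminescence from CellTiter-Glo, added after the bla read and incubated 30 min at room temperature, gives viability of HEK293H PPARd-bla cells exposed to compounds for 17 h at 37 C with 300 nM L165041.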

Test [16] deals with Vitamin D3 receptor (Homo sapiens) (UniProt P11473). Briefly: qHTS assay to identify small molecule agonists of the vitamin D receptor (VDR) signaling pathway (AID 743222). In outline: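 Following 4 h attachment at 37C, VDR-bla cells (2,000 per well) received DMSO-dissolved compounds or controls. After 16 h incubation, LiveBLAzer B/G FRET substrate was added and fluorescence read 2 h later at room temperature.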
Chain of Vitamin D3 receptor (Homo sapiens) (P11473 whole entry, looked up): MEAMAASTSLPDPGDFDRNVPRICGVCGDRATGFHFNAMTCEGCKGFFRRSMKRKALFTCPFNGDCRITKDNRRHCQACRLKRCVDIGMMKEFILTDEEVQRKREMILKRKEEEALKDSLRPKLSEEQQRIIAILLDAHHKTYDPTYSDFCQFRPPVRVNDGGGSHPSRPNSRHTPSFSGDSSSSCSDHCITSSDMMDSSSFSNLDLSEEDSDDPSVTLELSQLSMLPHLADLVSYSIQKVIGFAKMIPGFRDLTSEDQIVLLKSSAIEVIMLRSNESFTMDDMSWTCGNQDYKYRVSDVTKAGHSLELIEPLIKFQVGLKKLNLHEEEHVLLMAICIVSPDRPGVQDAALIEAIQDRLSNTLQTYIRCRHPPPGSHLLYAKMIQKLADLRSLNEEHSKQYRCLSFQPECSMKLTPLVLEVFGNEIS

The target is the same in test [17]. Kind of test: qHTS assay to identify small molecule antagonists of the vitamin D receptor (VDR) signaling pathway (AID 743223; active = well fitted inhibition curve with a large enough effect in the signal ratio in the repeat runs, not every such curve was filed as active; the % refers to the signal ratio). The method in brief: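 VDR-bla cells were treated with compound plus 3 nM final 1alpha,25-dihydroxyvitamin D3 for 16 h at 37C. Beta-lactamase reporter read by B/G FRET substrate fluorescence after 2 h at room temperature. qHTS format.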

For test [18], the target named is Peroxisome proliferator-activated receptor delta (Homo sapiens) (UniProt Q03181). Briefly: qHTS assay to identify small molecule agonists of the peroxisome proliferator-activated receptor delta (PPARd) signaling pathway (AID 743212). In outline: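 Cells expressing a UAS-driven beta-lactamase reporter (PPARd-bla HEK293H) were given test compounds after a 5 h settle and kept at 37 C. Reporter activity was then measured as FRET fluorescence using LiveBLAzer B/G substrate.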
Chain of Peroxisome proliferator-activated receptor delta (Homo sapiens) (Q03181 whole entry, looked up): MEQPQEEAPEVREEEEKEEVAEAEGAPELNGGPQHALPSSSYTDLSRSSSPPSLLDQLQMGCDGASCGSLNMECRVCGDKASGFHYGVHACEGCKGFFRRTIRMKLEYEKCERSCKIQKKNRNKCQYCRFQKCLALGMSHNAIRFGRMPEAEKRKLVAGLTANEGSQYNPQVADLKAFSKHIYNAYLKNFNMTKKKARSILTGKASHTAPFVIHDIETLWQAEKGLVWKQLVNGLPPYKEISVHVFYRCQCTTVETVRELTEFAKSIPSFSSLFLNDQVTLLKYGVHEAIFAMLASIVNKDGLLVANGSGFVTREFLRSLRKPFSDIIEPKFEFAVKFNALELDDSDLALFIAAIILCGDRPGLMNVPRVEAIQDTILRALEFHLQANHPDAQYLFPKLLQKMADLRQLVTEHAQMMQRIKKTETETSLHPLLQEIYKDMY

Test [19] has the same target. Briefly: qHTS assay to identify small molecule antagonists of the peroxisome proliferator-activated receptor delta (PPARd) signaling pathway (AID 743215; active = well fitted inhibition curve with a large enough effect in the signal ratio in the repeat runs, not every such curve was filed as active; the % refers to the signal ratio;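 also: cells stimulated with agonist L165041 at 300 nM final during compound exposure; series mostly up to about 62 µM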). In outline:
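Fluorescence from cleaved LiveBLAzer B/G FRET substrate (2 h, room temperature) reports PPARd-driven beta-lactamase in HEK293H UAS-bla cells. Cells had been treated 17 h at 37 C with compound plus 300 nM final L165041.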

For test [20], the target named is Nuclear receptor ROR-gamma (Homo sapiens) (UniProt P51449). Briefly: qHTS assay to identify small molecule antagonists of the retinoid-related orphan receptor gamma (ROR-gamma) signaling pathway (AID 1159521; active = well fitted curve in the direction sought with a large enough effect in the repeat runs; an effect the other way counts as inactive or inconclusive). In outline:
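Tet-on ROR-gamma CHO cells with ROR response element-luciferase reporter; compounds added 2 hr before 1 uM doxycycline induction, then 16 hr at 37 C. Antagonism scored as decreased ONE-Glo luminescence.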

Inconclusive results are not listed. Calls of active or inactive are those of the source. Unless noted, calls follow the shape of the full dose curve.

Chain of Bile acid receptor (Homo sapiens) (Q96RI1 whole entry, looked up): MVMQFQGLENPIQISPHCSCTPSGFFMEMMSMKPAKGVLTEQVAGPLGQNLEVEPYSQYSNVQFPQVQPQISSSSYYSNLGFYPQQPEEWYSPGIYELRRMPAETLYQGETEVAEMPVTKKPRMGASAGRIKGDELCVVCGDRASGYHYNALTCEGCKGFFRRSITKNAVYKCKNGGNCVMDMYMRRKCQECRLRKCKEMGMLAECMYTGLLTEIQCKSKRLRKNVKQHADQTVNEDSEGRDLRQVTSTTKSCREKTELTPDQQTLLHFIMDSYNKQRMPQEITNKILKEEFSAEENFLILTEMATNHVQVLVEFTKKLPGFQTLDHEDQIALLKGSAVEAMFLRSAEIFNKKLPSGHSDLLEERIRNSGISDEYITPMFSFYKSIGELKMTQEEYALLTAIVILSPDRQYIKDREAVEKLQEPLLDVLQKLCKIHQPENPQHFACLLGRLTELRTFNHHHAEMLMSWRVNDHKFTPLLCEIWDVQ

`O=C(O)c1cccc(O)c1`: the Potency entry in test [1], in [2], in [3], in [4], in test [5] and in [6] was “inactive” throughout. Moreover, the Potency result in test [7] and in test [12] was “inactive” each time. For the same compound, the outcome in [8], in [9], in [10], in test [11], in [13] and in [14] was inactive.

Consider `Nc1ccc(S(=O)(=O)O)cc1`, for which the Potency result in test [15], in [2], in [3], in test [4], in test [5] and in test [6] was “inactive” each time. The Potency result in test [7] and in [12] was “inactive” each time. Also, the result in [16], in test [17], in test [8], in [9], in [10] and in test [11] was inactive. Further, the compound was classed as inactive in test [13] and in test [14].

For `CC(=O)CC(c1ccc([N+](=O)[O-])cc1)c1c(O)c2ccccc2oc1=O` (configuration not stated), the Potency entry in test [18], in test [15], in test [19], in test [3], in test [5] and in test [6] was “inactive” throughout. Besides, the Potency result in [7] and in test [12] was “inactive” each time. The compound was called inactive in test [16], in test [8], in test [9], in test [10], in test [11] and in [13]. Besides, the result in test [14] was inactive.

For `CC1=NN(c2ccc(C(=O)O)cc2)C(=O)C1`, the Potency entry in test [18], in test [15], in [19], in test [3], in test [5] and in test [6] was “inactive” throughout. The Potency result in [7] and in [12] was “inactive” each time. Also, the result in test [8], in [9], in test [10], in test [11], in [13] and in test [14] was inactive.

Consider `O=C(C(=O)c1ccccc1)c1ccccc1`, for which the Potency entry in test [1], in test [15], in test [5], in test [6], in [7] and in test [12] was “inactive” throughout. Also, the call in test [16], in [8], in test [9], in test [10], in test [11] and in [13] was inactive. Besides, the outcome in test [14] was inactive.

As to `CCCCCCCC/C=C\CCCCCCCC(=O)OC`, the Potency entry in [18], in test [15], in test [5], in test [6], in [7] and in test [12] was “inactive” throughout. Also, the result in [17], in [8], in test [9], in test [10], in [11] and in test [13] was inactive. For the same compound, in [14], the outcome was inactive.

In the case of `Oc1ccc(Nc2ccccc2)cc1`, the Potency result in test [18], in test [5] and in test [12] was “inactive” in each case. Moreover, the outcome in test [16], in test [8], in test [9], in test [10], in test [11] and in test [13] was inactive. Moreover, the outcome in test [14] was inactive. Besides, the Potency in test [6] was 54.9 µM (active).

With `CC(N)CN` (configuration not stated), the Potency result in [18], in test [15], in test [2], in [3], in test [4] and in test [5] was “inactive” each time. Further, the Potency result in test [6], in [7] and in [12] was “inactive” throughout. In addition, the compound was called inactive in test [17], in test [8], in [9], in test [10], in [11] and in [13]. Besides, in test [14], the outcome was inactive.

As to `CO[Si](C)(OC)OC`, the Potency entry in test [18], in test [15], in test [3], in test [4], in [5] and in test [6] was “inactive” each time. Further, the Potency entry in [7] and in test [12] was “inactive” each time. The result in test [16], in [17], in test [8], in [9], in [10] and in test [11] was inactive. Also, the compound was classed as inactive in test [13] and in test [14].

As for `COC(=O)c1cc(Cl)ccc1NS(=O)(=O)C(F)(F)F`, the Potency entry in test [1], in [15], in test [3], in test [4], in test [5] and in test [6] was “inactive” each time. In addition, the Potency entry in [7] and in [20] was “inactive” each time. For the same compound, the compound was called inactive in test [8], in test [9], in [10], in test [11], in test [13] and in test [14].
